Source: PubChem BioAssay (NCI)
Compounds without any hit were thinned out: in the full panel of roughly 83,000, 20% have a hit.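 Percent growth is the endpoint: 0 to 100 indicates growth inhibition (40 means 60% inhibition), 0 means no net growth, and negative values indicate cell death.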 Unmarked numbers belong to inactive results. The source made the active and inactive calls. How the source made its calls: active means growth percent below 10; inactive means the rest.

What was measured:
Assay in all cases: NCI-60 one-dose screen, 48 h (100 = growth as untreated, 0 = no growth, -100 = all killed)
Conditions in all cases: 10 µM unless noted
[1] = test system: DU-145 prostate
[2] = test system: K-562 leukemia
[3] = test system: MALME-3M melanoma
[4] = test system: MDA-MB-231 breast
[5] = test system: RXF 393 renal
[6] = test system: SF-268 CNS
[7] = test system: SF-295 CNS
[8] = test system: SF-539 CNS
[9] = test system: UACC-257 melanoma
[10] = test system: M14 melanoma
[11] = test system: HCT-15 colon
[12] = test system: HT29 colon
[13] = test system: SNB-75 CNS
[14] = test system: SNB-19 CNS
[15] = test system: U251 CNS
[16] = test system: PC-3 prostate
[17] = test system: SK-MEL-5 melanoma
[18] = test system: UACC-62 melanoma
[19] = test system: LOX IMVI melanoma
[20] = test system: SK-MEL-28 melanoma

O=C1CC(c2ccccc2)Cc2nc3ccc(Br)cc3cc21 (stereo not given)
growth [1]: -3.21% (active) | growth [2]: 6.14% (active) | growth [3]: 38.8% | growth [4]: 13.2% | growth [5]: 28.4% | growth [6]: 46.7% | growth [7]: 17.2% | growth [8]: 1.6% (active) | growth [9]: 69.2% | growth [10]: 10.2% | growth [11]: 16% | growth [12]: 2.2% (active) | growth [13]: 36.6% | growth [14]: 27.4% | growth [15]: 18.1% | growth [16]: 32% | growth [17]: 2.1% (active) | growth [18]: 36.2% | growth [19]: 31.5% | growth [20]: 56.7%

CCOC(=O)COc1c(C)cc(SSc2cc(C)c(OCC(=O)OCC)c(C)c2)cc1C
growth [1]: 108% | growth [2]: 96.2% | growth [3]: 110% | growth [4]: 107% | growth [5]: 126% | growth [6]: 99% | growth [7]: 105% | growth [8]: 112% | growth [9]: 80.8% | growth [10]: 103% | growth [11]: 88.8% | growth [12]: 97.8% | growth [13]: 87.9% | growth [14]: 109% | growth [15]: 75.4% | growth [16]: 65.2% | growth [17]: 94.6% | growth [18]: 87.3% | growth [19]: 103% | growth [20]: 100%

COc1ccc2c3ccnc(C(F)(F)F)c3n(CCCCN)c2c1
growth [1]: 71.4% | growth [2]: 71.1% | growth [3]: 43.7% | growth [4]: 41.5% | growth [5]: 49.8% | growth [6]: 67.5% | growth [7]: 59.7% | growth [8]: 34.6% | growth [9]: 37.9% | growth [10]: 23.6% | growth [11]: 62.9% | growth [12]: 22.6% | growth [13]: 49.2% | growth [14]: 68% | growth [15]: 46.4% | growth [16]: 22.8% | growth [17]: 70.7% | growth [18]: 39.2% | growth [19]: 32.3% | growth [20]: 38.6%

CCOc1cc(NC(=O)c2ccccc2)c(OCC)cc1N
growth [1]: 110% | growth [2]: 113% | growth [3]: 147% | growth [4]: 104% | growth [5]: 117% | growth [6]: 106% | growth [7]: 121% | growth [8]: 112% | growth [9]: 118% | growth [10]: 116% | growth [11]: 111% | growth [12]: 121% | growth [13]: 106% | growth [14]: 105% | growth [15]: 106% | growth [16]: 104% | growth [17]: 107% | growth [18]: 106% | growth [19]: 100% | growth [20]: 118%

Cn1cc(-c2noc(-c3cn(C)c4ncc(F)cc34)n2)c2cc(Cl)ccc21
growth [1]: 80.3% | growth [2]: 77.2% | growth [3]: 48.1% | growth [4]: 52.7% | growth [5]: 78% | growth [6]: 69.2% | growth [7]: 41.6% | growth [8]: 46% | growth [9]: 96.5% | growth [10]: 78.6% | growth [11]: 65.8% | growth [12]: 25.5% | growth [13]: -24.2% (active) | growth [14]: 70.1% | growth [15]: 19.4% | growth [16]: 79.4% | growth [17]: 87% | growth [18]: 77.8% | growth [19]: 52.5% | growth [20]: 85.8%

Cc1ccc2c(n1)C(=O)C(Cl)=C(Nc1ccc(N3CCN(C)CC3)cc1)C2=O
growth [1]: -18.7% (active) | growth [2]: -12.3% (active) | growth [3]: -75.5% (active) | growth [4]: -62.8% (active) | growth [5]: 62.8% | growth [6]: 77.7% | growth [7]: 99.4% | growth [8]: -24.5% (active) | growth [9]: 57.2% | growth [10]: 73.8% | growth [11]: 70.4% | growth [12]: 66.4% | growth [13]: -53.8% (active) | growth [14]: 94.6% | growth [15]: 8.47% (active) | growth [16]: 68.7% | growth [17]: 10.4% | growth [18]: -49.4% (active) | growth [19]: -95.4% (active) | growth [20]: 30.3%

O=C(N/N=C\c1cc(Cl)ccc1O)N/N=C/c1cc(Cl)ccc1O
growth [1]: 87.4% | growth [2]: 18.4% | growth [3]: 74.1% | growth [4]: 48.3% | growth [5]: 85% | growth [6]: 57.9% | growth [7]: 25.5% | growth [8]: 39.3% | growth [9]: 65.5% | growth [10]: 50.4% | growth [11]: 32.5% | growth [12]: 93.9% | growth [13]: 39.8% | growth [14]: 58.2% | growth [15]: 49.9% | growth [16]: 40% | growth [17]: 52.1% | growth [18]: 54.7% | growth [19]: 42.6% | growth [20]: 80.4%
